Laboratory results as given in ChEMBL document CHEMBL3988442, “University of Dundee, Small-Polar-MMV Screening Library” (2021).
Where “and” joins values, the source holds several entries; their conditions need not be identical. Identical values can stand only once. Out of some 34,000 compounds screened, about 290 (0.85%) showed an effect of 50% or more. Many of the other results were omitted from the sample, so strong results are more common in it than they were.

Test system: Plasmodium falciparum
Assay: Plasmodium falciparum sporozoite viability assay
Assay type: functional, organism-based
Set-up: scale not given: in the data most compounds retested in dose-response had high values

O=C(CCCc1nc(-c2ccccc2)no1)N1CCN(CCO)CC1
Percent Effect: 11.73%

Cc1cc(C)nc(N2CCC(CNC(=O)c3ccccn3)CC2)n1
Percent Effect: 1.904%

C[C@H](NS(C)(=O)=O)C(=O)NCc1cc(-c2ccco2)n[nH]1
Percent Effect: -6.52%

CNC(=O)CN1CCC(c2cc(OC)cc(OC)c2)C1 (stereo not drawn)
Percent Effect: -3.657%

CC(C)c1nc2cc(NC(=O)c3n[nH]c4c3CCC4)ccc2n1C
Percent Effect (10 mM as filed; unlikely as a test dose): 73.89% and 87.21%

Cc1ccccc1OCCC(=O)N1CCC(c2nncn2C)CC1
Percent Effect (10 mM as filed; unlikely as a test dose): 2.17% and -2.919% and 0.9191%

Cc1cc(CN2CCN(C(=O)CCCc3nc(C(C)C)no3)CC2)on1
Percent Effect: 13.41%

CC(C)(C)n1ncc2c1CCCC2NCc1ccc2c(c1)CCO2 (stereo not drawn)
Percent Effect (10 mM as filed; unlikely as a test dose): 65.53% and 54.34%

CCOC(=O)CSc1ccc(-c2nc(CC)no2)cn1
Percent Effect (10 mM as filed; unlikely as a test dose): 40.67% and 46.73%

COC(=O)CSCc1nc(-c2ccc(Cl)cc2)no1
Percent Effect (10 mM as filed; unlikely as a test dose): -107.5% and -111.6%

CC(C)c1nc2c(n1C)CCN(Cc1nc(-c3ccsc3)no1)C2
Percent Effect (10 mM as filed; unlikely as a test dose): 73.25% and 58.56% and 70.51%

COc1ccc(-c2cnc(N(C)C)nc2C2CN(C(C)=O)CCO2)cc1 (stereo not drawn)
Percent Effect: 14.8%

CC(C)(CO)Nc1cc(-c2ccncc2)ncn1
Percent Effect: -5.504%

CC(NC(=O)CCCc1nc(C(C)(C)C)no1)c1ccccn1 (stereo not drawn)
Percent Effect: 4.866%

COC(=O)CSCc1noc(-c2ccc(Cl)cc2)n1
Percent Effect (10 mM as filed; unlikely as a test dose): 72.7% and 74.65%

Nc1nccnc1CC1CCCN(Cc2cccc3[nH]ccc23)C1 (stereo not drawn)
Percent Effect: 4.859%

NCCO[C@H]1C[C@@H](O)C12CCN(C(=O)CCOc1ccccc1)CC2
Percent Effect (10 mM as filed; unlikely as a test dose): 3.322% and 1.71%

CCc1ccc(-c2cc(C(F)(F)F)nc(N3CCC(N)CC3)n2)cc1
Percent Effect (10 mM as filed; unlikely as a test dose): 67.54% and 55.39%

CC(=O)N1CCCC(Cc2cncc(Br)c2)C1 (stereo not drawn)
Percent Effect: 6.529%

O=C(NCCc1ccccc1)c1cccc(S(=O)(=O)NC2CCOC2)c1 (stereo not drawn)
Percent Effect: -7.302%

CC(NCc1ccccc1Cl)c1ccc2[nH]c(=O)[nH]c2c1 (stereo not drawn)
Percent Effect: 4.238%

CCc1cc(C(=O)N2CCc3nc4c(C)csc4c(=O)n3CC2)on1
Percent Effect: -3.013%

COC(=O)CNC(=O)Cn1ccc2cccc(OC)c21
Percent Effect (10 mM as filed; unlikely as a test dose): 53.7% and 45.8%

O=C(Nc1cc(-c2ccccc2)on1)N1CC[C@H](O)C1
Percent Effect (10 mM as filed; unlikely as a test dose): -24.83% and -17.1%

CN1CCCN(C(=O)NCc2cccnc2-n2cccn2)CC1
Percent Effect: -0.7887%

CCOC(=O)C1CCCN(c2ccc(-c3nc(C)no3)cn2)C1 (stereo not drawn)
Percent Effect: -0.4292%

CCN1CCN(Cc2coc(-c3cccc(F)c3)n2)CC1
Percent Effect (10 mM as filed; unlikely as a test dose): 64.85% and 77.13% and 53.15%

Cc1cc(CN2CCN(C(=O)NCc3csc(C)n3)CC2)on1
Percent Effect: -16.07%

CCOC(=O)C1CCN(C(=O)c2cnn(-c3ccc(C)cc3)c2N)CC1
Percent Effect: -31.22%

O=C(NCCc1ccccc1)N1CCCCC1C1OCCO1 (stereo not drawn)
Percent Effect (10 mM as filed; unlikely as a test dose): -48% and -64.36%

Cc1nc(COC[C@@]23CCC[C@@H]2CN(Cc2cnn(C)c2)C3)cs1
Percent Effect: 2.977%

Cc1nn(CC(C)C)c(N(C)C)c1CNCc1cccnc1N(C)C
Percent Effect: 0%

Cc1ccc(-c2noc([C@@H]3Cc4nc[nH]c4CN3)n2)cc1
Percent Effect (10 mM as filed; unlikely as a test dose): 79.76% and 77.83%

Cc1csc(NC(=O)c2cnc(C3CCCN3)cn2)n1.Cl (stereo not drawn)
Percent Effect (10 mM as filed; unlikely as a test dose): 76.82% and 93.2% and 90.06%

Cc1cnccc1CN1Cc2ccccc2O[C@]2(CC[C@H](CO)CC2)C1
Percent Effect: 13.72%

Cc1cc(OCC(=O)N2CCCC(c3noc(C(C)C)n3)C2)no1 (stereo not drawn)
Percent Effect: 2.432%

O=C(Nc1cccnc1)[C@H]1C[C@H]2OCC[C@H]2N(C(=O)c2ccsc2)C1.O=C(O)C(F)(F)F
Percent Effect: -9.732%

CCOCC1CCCN(C(=O)NCc2ccc(-c3ccn[nH]3)cc2)C1 (stereo not drawn)
Percent Effect: 14.81%

NC(=O)c1cc(C2CCCN(C(=O)CCc3ccncc3)C2)n[nH]1 (stereo not drawn)
Percent Effect: -0.3069%

Cc1cnn(CC2CN(Cc3nc4ccccc4o3)CCO2)c1 (stereo not drawn)
Percent Effect: -0.5102%

Nc1ncc(-c2ccc(Cl)cc2)c(C2CCCNC2)n1 (stereo not drawn)
Percent Effect: 17.56%

CN1CCN(Cc2cn3c(n2)CN(Cc2ccc(F)cc2)CC3)CC1.O=C(O)C(F)(F)F.O=C(O)C(F)(F)F.O=C(O)C(F)(F)F
Percent Effect: 11.14%

CN(Cc1ccncc1)C1CC2(CCN(Cc3ccccn3)CC2)C1
Percent Effect: -12.29%

Cc1ccc(-c2nccn2-c2ccc(OC3CCN(C)CC3)cc2)o1
Percent Effect (10 mM as filed; unlikely as a test dose): 49.42% and 35.94%

CCOc1ccc(C(=O)N2CCCC(n3ccnc3C)C2)cc1OC (stereo not drawn)
Percent Effect: 0.3069%

CN1CCCC1CCn1ccnc1-c1nc(-c2ccccc2)no1 (stereo not drawn)
Percent Effect (10 mM as filed; unlikely as a test dose): 77.95% and 70.89%

Cc1cc(OCC(O)c2nc3c([nH]2)CC(C)(C)CNC3=O)ccc1Cl (stereo not drawn)
Percent Effect: 5.403%

Cc1nn(C)cc1-c1cc(C(=O)NCC(C)(C)c2cccc(F)c2)n[nH]1
Percent Effect: -0.9712%

c1csc(-c2noc(CN3CCCCC3Cn3cccn3)n2)c1 (stereo not drawn)
Percent Effect (10 mM as filed; unlikely as a test dose): 24.36% and 19.77% and 16.14%

CCC1CCCCN1C(=O)c1ccnc(N(C)C)c1 (stereo not drawn)
Percent Effect: 0.6463%

CN(C)c1cccc(C(=O)NCC(O)c2cccs2)c1 (stereo not drawn)
Percent Effect (10 mM as filed; unlikely as a test dose): 12.86% and 4.207%

Cc1cccc(CN2C[C@@H]3[C@@H](C(=O)NCC(C)C)CCS(=O)(=O)[C@@H]3C2)c1.O=C(O)C(F)(F)F
Percent Effect: 5.351%

O=C(O)C(F)(F)F.O=c1ccc2c(n1CC1CC1)CCC(NCc1cccs1)C2 (stereo not drawn)
Percent Effect: 4.557%

CN(CC(=O)NCC(F)(F)F)Cc1nc2c(s1)CCCC2
Percent Effect (10 mM as filed; unlikely as a test dose): 29.9% and 31.57%

O=C(O)C(F)(F)F.O=C(O)C(F)(F)F.c1ccc(NCc2cnc3n2CCN(CC2CCOC2)CC3)nc1 (stereo not drawn)
Percent Effect: -7.491%

COc1cccc(-c2ncc(CN3C[C@@H]4CC[C@H](C3)N(C)C4=O)s2)c1
Percent Effect (10 mM as filed; unlikely as a test dose): 84.86% and 76.95%

COCCN(C)C(=O)Nc1cc2c(cc1SC)OCCO2
Percent Effect (10 mM as filed; unlikely as a test dose): -20.76% and -19.13%

COCc1nc(CNC2CCCc3c2cnn3C(C)(C)C)cs1 (stereo not drawn)
Percent Effect (10 mM as filed; unlikely as a test dose): 80.27% and 81.73%

CNc1cncc(C2CCCN2S(=O)(=O)c2ccccc2F)n1 (stereo not drawn)
Percent Effect: 7.397%

CC(=O)N1N=C(c2cccs2)OC1C(=O)Nc1ccc(C)cc1 (stereo not drawn)
Percent Effect: -16.37%

Cc1[nH]/c(=N\C(=O)c2csc(NC3CCCC3)n2)sc1C
Percent Effect (10 mM as filed; unlikely as a test dose): 52.39% and 34.41%

Cc1nc2ccccc2nc1CN1CCc2c(nc(C3CC3)n2C)C1
Percent Effect (10 mM as filed; unlikely as a test dose): -9.933% and -2.839%

Nc1nc2c(c3c1C(=O)NC3=O)CCCC2
Percent Effect (10 mM as filed; unlikely as a test dose): -19.96% and -21.28%

CN1CCN(Cc2ccc(-c3ccc(C(N)=O)cc3)nc2)CC1
Percent Effect (10 mM as filed; unlikely as a test dose): -29.68% and -21.28%

Cc1cc(N2CCN(c3ccc(=O)[nH]n3)CC2)nc(-c2ccncc2)n1
Percent Effect: 8.684%

COc1cc(CNCC(C)O)cc(Cl)c1OCc1ccc(C)cc1.Cl (stereo not drawn)
Percent Effect: -5.385%

OC(COCc1ccccc1)CN1CCC(c2ccn[nH]2)CC1 (stereo not drawn)
Percent Effect: 8.709%

Cn1nc(C2CNCCO2)cc1CCOc1ccc(C(F)(F)F)cc1 (stereo not drawn)
Percent Effect: 8.847%

Cc1nccn1CCCC(=O)N1CCCC(c2noc(C(C)C)n2)C1 (stereo not drawn)
Percent Effect: 1.926%

CCC(=O)Nc1ccc(N2CCC(OC)CC2)c(C(F)(F)F)c1
Percent Effect: 1.93%

Cc1nccn1C1CCCN(C(=O)c2sccc2-n2cnnn2)C1 (stereo not drawn)
Percent Effect: -0.2931%

CC(C)(O)CN1CCN(C(=O)COCc2ccccc2Cl)CC1
Percent Effect (10 mM as filed; unlikely as a test dose): 71.26% and 47.5% and 53.2%

CC(=O)Nc1nc(C(=O)N2CCCCC2Cn2cc(C)cn2)cs1 (stereo not drawn)
Percent Effect: -12.14%

CCC(CC)c1nnc(NC(=O)N2CCCC(NC(C)=O)C2)s1 (stereo not drawn)
Percent Effect (10 mM as filed; unlikely as a test dose): 78.77% and 70.93%

COc1ccc2c(c1)CN(c1cc(N3CCCC3CO)ncn1)CC2 (stereo not drawn)
Percent Effect: -18.73%

O=C(NCCc1cc(N2CCOCC2)nc(NC2CC2)n1)C1CCCO1 (stereo not drawn)
Percent Effect: 11.42%

COc1ncccc1CN1CCC2(CC1)CC(OCC1CC1)CO2.O=C(O)C(F)(F)F (stereo not drawn)
Percent Effect: 8.839%

Cc1cc(CN2CCCC(c3cc(C(F)(F)F)[nH]n3)C2)no1 (stereo not drawn)
Percent Effect: 9.793%

CC(C)(C)NCc1ccc(OCc2ccc3c(c2)OCCO3)cc1.Cl
Percent Effect (10 mM as filed; unlikely as a test dose): -36.62% and -27.49%

c1cncc(-c2noc(CN3CCc4cncnc4C3)n2)c1
Percent Effect: 1.959%

COCCN(C(=O)c1cnccn1)c1nc2c(s1)CCc1c-2cnn1C
Percent Effect: -10.14%

NC(=O)C1CN(c2ccc3cc(Br)ccc3n2)CCO1 (stereo not drawn)
Percent Effect (10 mM as filed; unlikely as a test dose): 80.55% and 85.86%

O=C(NCC1CC1)C1CN(C(=O)NC2CCCC2)Cc2cncn2C1 (stereo not drawn)
Percent Effect: 10.46%

CC(Nc1nccc(CCC(F)(F)F)n1)c1nc(-c2ccccn2)no1 (stereo not drawn)
Percent Effect (10 mM as filed; unlikely as a test dose): 60.54% and 52.08%

CC(=O)N1Cc2ccccc2C[C@H]1C(=O)Nc1ccccn1
Percent Effect (10 mM as filed; unlikely as a test dose): 80.79% and 67.33%

CSCCc1nc(C(C)C)nn1-c1ccncc1C
Percent Effect (10 mM as filed; unlikely as a test dose): -19.09% and -18.73%

CC(C)(C)n1ncc2c(=O)n(CC(=O)NCc3ccccc3)cnc21
Percent Effect (10 mM as filed; unlikely as a test dose): 92.95% and 84.04%

CC(C)N1c2sc(-c3ccsc3)nc2CC1C(=O)NC1CCCC1 (stereo not drawn)
Percent Effect (10 mM as filed; unlikely as a test dose): 80.44% and 80.12%

Cc1nc2ccccc2nc1CN1CCOC(Cn2cccn2)C1 (stereo not drawn)
Percent Effect: 6.321%

Cc1cc(C(=O)N2CCC3(C2)CN(c2cccnc2)C(=O)CN3C)[nH]n1.O=C(O)C(F)(F)F.O=C(O)C(F)(F)F (stereo not drawn)
Percent Effect: 9.444%

COCC(=O)N1CCCC(C)(c2nncn2C)C1 (stereo not drawn)
Percent Effect: 4.813%

CC(=O)N1CCC(C(=O)c2cnn(-c3ccccc3)c2N)C1 (stereo not drawn)
Percent Effect: -4.265%

O=C1[C@H]2CN(S(=O)(=O)C3CC3)C[C@H]2CN1CC1CC1
Percent Effect: 4.506%
